Experimental data reported in PubChem BioAssay (EPA / NIEHS).
Several values for one entry are separate records, joined by “and”; a condition that tells them apart may be missing. Equal values may be shown once. Some structures have more than one record in an assay (separate samples or runs), and their calls can disagree. Activity calls are given as the source filed them. How the source made its calls: active means hit-call score of the fitted dose curve at least 0.9, where 1 is the maximum; inactive means score below 0.9.

experiment: BSK_3C_Proliferation: Cell Proliferation Assessment in the BioMAP Diversity Plus: 3C Assay (AID 2283006); settings: primary human endothelial cells (HUVEC);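 on AC50: potency may reflect either rise or fall in cell number versus DMSO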
Description: BSK_3C is a cell-based, multiplexed-readout assay that uses umbilical vein endothelium, a human vascular primary cell, with measurements taken at 24 hours after chemical dosing in a 96-well plate.BSK_3C_Proliferation is an assay component measured in the BSK_3C assay. It measures 0.1% sulforhodamine related to cell proliferation using Sulforhodamine staining technology.Data from the assay component BSK_3C_Proliferation was analyzed into 1 assay endpoint. This assay endpoint, BSK_3C_Proliferation, was analyzed with bidirectional fitting relative to DMSO as the negative control and baseline of activity. Using a type of viability reporter, measures of total protein for gain or loss-of-signal activity can be used to understand the viability at the cellular-level. Furthermore, this assay endpoint can be referred to as a secondary readout, because this assay has produced multiple assay endpoints where this one serves a viability function. To generalize the intended target to other relatable targets, this assay endpoint is annotated to the cell cycle intended target family, where the subfamily is proliferation.
The levels of cell surface (or secreted, indicated by the prefix "s") biomarker endpoints were measured by ELISA. Overt cytotoxicity to cells in confluent adherent cultures (all systems other than the BT system) was assessed by measuring total protein levels using sulforhodamine B (SRB) staining in parallel cultures at the time of biomarker measurements, indicated as SRB endpoints. For proliferation assays for adherent cell types, individual cell types are cultured at sub-confluence and relative cell numbers quantified by SRB staining at time points optimized for each system (48 h: 3C and CASM3C systems; 72 h: BT and HDF3CGF systems; 96 h: SAg system). SRB was performed by staining cells with 0.1% SRB after fixation with 10% TCA and reading wells at 560 nm.Viability and proliferation of PBMC (T cells) was quantified by Alamar Blue reduction for the SAg and BT systems. For PBMC viability (referred to as PBMC Cytotoxicity within the assay endpoint names), cells were plated (75,000/well in a 96-well plate) and then chemical samples added for 1 h before addition of activators, SEB and TSST-1 (20 ng/mL final concentration each). Cells were incubated for 90 h. Then, Alamar Blue (20 uL/well) (Invitrogen, Cat DAL1100) was added for 6 h, and the plates were read with a fluorescence microplate reader at 546/580 nm (excitation/emission). For PBMC proliferation, cells were plated and activated as above but incubated for only 16 h prior to addition of Alamar Blue. Plates were read after 6 h.

| SMILES | AC50 | outcome |
| --- | --- | --- |
| CCCCCCCCCCCC(=O)N(C)CC(=O)O | 15.2 µM (active) | inactive |
| CC(C)CCCCCOC(=O)CS | – | inactive |
| CCCCC1C(=O)N(c2ccccc2)N(c2ccccc2)C1=O | – | inactive |
| C=CC(=O)NCOCCCC | – | inactive |
| CCCCCCCO | – | inactive |
| O=C(O)C(F)(F)C(F)(F)C(F)(F)C(F)(F)C(=O)O | – | inactive |
| CCCCCCOC(=O)CCCCC(=O)OCCCCCC | – | inactive |
| CCN1CN(CC)CN(CC)C1 | – | inactive |
| COC(OC)(C(=O)c1ccccc1)c1ccccc1 | – | inactive |
| c1ccc2c(c1)[nH]c1ccccc12 | 9.38 µM (active) | inactive |
| Cc1c(O)cccc1O | – | inactive |
| CCCC(C)C(=O)OCC (stereo not given) | – | inactive |
| O=C1CCCCCCCCCCC1 | – | inactive |
| C[N+](C)(C)CCCNS(=O)(=O)C(F)(F)C(F)(F)C(F)(F)C(F)(F)C(F)(F)C(F)(F)C(F)(F)C(F)(F)F | 43.4 µM (active) and 42.7 µM (active) | – |
| COc1ccc(C(=O)/C(Br)=C\C(=O)O)cc1 | 6.82 µM (active) and 20 µM (active) | – |
| C=CC(=O)OCCCCCCOC(=O)C=C | 8.97 µM (active) | – |
| CCCCCCCCCCCC(C)=O | 20 µM (active) | – |
| C=CC(=O)OCC(C)OCC(C)OCC(C)OC(=O)C=C (stereo not given) | 9.51 µM (active) | – |
| CCOC(=O)C1=NOC(c2ccccc2)(c2ccccc2)C1 | 28.4 µM (active) | – |

| SMILES | AC50 | outcome |
| --- | --- | --- |
| Nc1nc(N)nc(-c2ccccc2)n1 | – | inactive |
| CC(C)[N+](C)(CCOC(=O)C1c2ccccc2Oc2ccccc21)C(C)C | – | inactive |
| C=CC(=O)OCCCCCCCC(C)C | 9.67 µM (active) | – |
| CCNc1nc(NC(C)(C)C)nc(OC)n1 | – | inactive |
| CCCCCCC=O | – | inactive |
| CCCCCC1=CCCC1=O | – | inactive |
| CCCCCCCCC(CO)CCCCCC (stereo not given) | – | inactive |
| CC=C(C)C=CC=C(C)C | 22.1 µM (active) | – |
| CC(C)C(=O)OCCc1ccccc1 | – | inactive |
| O=C(Oc1ccccc1)c1ccccc1C(=O)Oc1ccccc1 | – | inactive |
| Nc1ccc(C(=O)O)cc1 | – | inactive |
| CC(CCC(=O)O)(c1ccc(O)cc1)c1ccc(O)cc1 | – | inactive |
| Oc1c(Cl)cc(Cl)c(Cl)c1Cl | 20 µM (active) | – |
| Oc1ccccc1Cc1ccccc1O | 7.87 µM (active) and 20 µM (active) | – |
| Clc1cc(Cl)c(Cl)c(Cl)c1Cl | – | inactive |
| CCc1cccc(C)c1N(C(=O)CS(=O)(=O)O)C(C)COC (stereo not given) | – | inactive |
| CC/C=C\CCOC(=O)c1ccccc1O | 22.8 µM (active) | – |
| C1CNCCN1 | – | inactive |
| c1ccc(Nc2cccc3ccccc23)cc1 | 27 µM (active) and 30.4 µM (active) | – |
